In PubChem BioAssay (NCI) one finds growth data, which are given here for eight compounds.

SMILES strings stand for the structures. The panel holds about 83,000 compounds, 20% with a hit somewhere; the sample as a whole holds those more often.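 Negative percent growth values reflect cell death: -40 means 40% of the cells present at the start died, and -100 means all died.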 Values without a mark were called inactive. Active and inactive are the calls of the source. The calls were made as follows: active = growth percent below 10; inactive = the rest.

Among the test systems are NCI-H23 lung; NCI-H226 lung; NCI-H322M lung; HOP-62 NSCLC; NCI-H460 lung; HOP-92 NSCLC; NCI-H522 lung; A549/ATCC NSCLC; 786-0 renal; COLO 205 colon; DU-145 prostate; K-562 leukemia; MALME-3M melanoma; MDA-MB-231 breast; RXF 393 renal; SF-268 CNS; SF-295 CNS; SF-539 CNS; UACC-257 melanoma; M14 melanoma.
Holding throughout (experiment): NCI-60 one-dose screen, 48 h (100 = growth as untreated, 0 = no growth, -100 = all killed)
Common to all, as to details: 10 µM unless noted

On to `CC1=C(C)C(=O)C(Nc2ccc(C)c(C)c2)=C(Br)C1=O`, for which the growth was 76.9% in the test with NCI-H23 lung; 89.6% in the test with NCI-H226 lung; 102% with NCI-H322M lung; 104% in the test on HOP-62 NSCLC; 99.6% in the test with NCI-H460 lung; 3.51% (active) in the test on HOP-92 NSCLC. Moreover, the growth in the test with NCI-H522 lung is 97.2%; in the test on A549/ATCC NSCLC, 103%; in the test with 786-0 renal it was 105%; in the test with COLO 205 colon it was 116%; in the test on DU-145 prostate, 109%; in the test with K-562 leukemia, -2.41% (active). The growth with MALME-3M melanoma is 114%; with MDA-MB-231 breast, 65.1%; in the test on RXF 393 renal it was 87.9%; in the test on SF-268 CNS it was 98.4%; in the test on SF-295 CNS it was 92.9%; in the test with SF-539 CNS, 98.9%. In addition, the growth was 98.5% in the test on UACC-257 melanoma and 96.5% with M14 melanoma.
Consider `CCCc1[nH]c(-c2cc(N)ccc2Cl)c2c1C(=O)CCCC2`, for which the growth in the test on NCI-H23 lung is 93.3%; in the test on NCI-H226 lung it was 98.1%; with NCI-H322M lung, 89.1%; in the test with HOP-62 NSCLC, 94.5%; in the test on NCI-H460 lung, 102%; with HOP-92 NSCLC it was 81.6%. Besides, the growth in the test on NCI-H522 lung is 90.9%; with A549/ATCC NSCLC, 91.9%; in the test on 786-0 renal, 91%; in the test on COLO 205 colon, 121%; with DU-145 prostate it was 107%; with K-562 leukemia, 93.1%. For the same compound, the growth with MALME-3M melanoma is 93.7%; with MDA-MB-231 breast, 100%; in the test with RXF 393 renal, 102%; in the test on SF-268 CNS, 97.3%; in the test with SF-295 CNS it was 80.8%; in the test on SF-539 CNS it was 98.3%. The growth was 104% with UACC-257 melanoma and 107% in the test with M14 melanoma.
`CN1CCN(c2ccc(Nc3nc(NCCNS(=O)(=O)c4ccccc4)c4sccc4n3)cc2)CC1`: the growth was 97.5% in the test with NCI-H23 lung; 94.2% with NCI-H226 lung; 94.9% with NCI-H322M lung; 98.7% with HOP-62 NSCLC; 104% with NCI-H460 lung; 57.3% with HOP-92 NSCLC. Besides, the growth in the test on NCI-H522 lung is 95%; with A549/ATCC NSCLC, 104%; in the test with 786-0 renal it was 99.2%; in the test with COLO 205 colon, 110%; in the test on DU-145 prostate, 106%; in the test on K-562 leukemia it was 84%. The growth with MALME-3M melanoma is 104%; in the test on MDA-MB-231 breast it was 102%; in the test with RXF 393 renal it was 87.3%; in the test on SF-268 CNS, 79.6%; in the test on SF-295 CNS, 105%; in the test on SF-539 CNS, 95.4%. In addition, the growth in the test on UACC-257 melanoma was 114%; in the test on M14 melanoma it was 106%.
As for `Cc1cc(Br)ccc1-n1cc(C#N)c(N)c1C(=O)c1ccc(Br)cc1`, the growth in the test with NCI-H23 lung was 92.7%; with NCI-H226 lung, 97.7%; in the test with NCI-H322M lung, 104%; in the test with HOP-62 NSCLC, 103%; in the test with NCI-H460 lung, 113%; in the test with HOP-92 NSCLC, 94.2%. The growth with NCI-H522 lung was 99.6%; with A549/ATCC NSCLC, 105%; in the test with 786-0 renal it was 93.5%; in the test on COLO 205 colon it was 118%; in the test with DU-145 prostate it was 119%; with K-562 leukemia it was 119%. Further, the growth in the test with MALME-3M melanoma is 106%; in the test with MDA-MB-231 breast it was 93.6%; in the test with RXF 393 renal it was 108%; in the test with SF-268 CNS it was 114%; in the test on SF-295 CNS it was 98.5%; in the test with SF-539 CNS, 97.4%. Besides, the growth was 103% in the test on UACC-257 melanoma and 89.4% in the test on M14 melanoma.
On to `O=C1C(SCc2ccccc2)=C(Cl)CN1c1ccc(Cl)cc1`, for which the growth was 80.5% in the test on NCI-H23 lung; 99% in the test on NCI-H226 lung; 98.2% with NCI-H322M lung; 109% with HOP-62 NSCLC; 106% in the test on NCI-H460 lung; 104% in the test on HOP-92 NSCLC. In addition, the growth in the test with NCI-H522 lung is -59.6% (active); in the test with A549/ATCC NSCLC it was 101%; in the test with 786-0 renal, 103%; with COLO 205 colon it was 119%; in the test with DU-145 prostate, 49.5%; with K-562 leukemia, 52.9%. Moreover, the growth in the test on MALME-3M melanoma was 103%; in the test with MDA-MB-231 breast, 101%; in the test with RXF 393 renal it was 107%; in the test on SF-268 CNS, 108%; in the test with SF-295 CNS, 102%; with SF-539 CNS, 97.9%. For the same compound, the growth with UACC-257 melanoma was 97.2%; in the test on M14 melanoma, 78%.
As for `CCCN1C=C/C(=C\C(=O)n2ccc3ccccc32)c2ccccc21`, the growth is 72.9% in the test on NCI-H23 lung; 75.1% with NCI-H226 lung; 80.2% in the test on NCI-H322M lung; 94.6% with HOP-62 NSCLC; 94.5% in the test with NCI-H460 lung; 47.9% in the test on HOP-92 NSCLC. Moreover, the growth is 78.4% in the test with NCI-H522 lung; 84.9% in the test with A549/ATCC NSCLC; 103% in the test on 786-0 renal; 96.4% in the test on COLO 205 colon; 87.7% in the test on DU-145 prostate; 56.9% in the test on K-562 leukemia. In addition, the growth with MALME-3M melanoma was 104%; in the test on MDA-MB-231 breast, 76.2%; with RXF 393 renal, 97.6%; with SF-268 CNS, 96.4%; in the test on SF-295 CNS, 83.1%; in the test with SF-539 CNS, 88.2%. Also, the growth with UACC-257 melanoma is 102%; with M14 melanoma, 95.4%.
`Cc1ccc2c(n1)C(=O)C(Cl)=C(Nc1ccc(C(F)(F)F)cc1)C2=O`: the growth is 68.5% in the test on NCI-H23 lung; 89.5% in the test with NCI-H226 lung; 107% with NCI-H322M lung; 97.2% in the test with HOP-62 NSCLC; 101% in the test on NCI-H460 lung; 71.3% in the test on HOP-92 NSCLC. The growth with NCI-H522 lung was -18.8% (active); in the test on A549/ATCC NSCLC, 102%; with 786-0 renal it was 34%; in the test on COLO 205 colon, 16.7%; with DU-145 prostate it was 105%; in the test with K-562 leukemia it was 7.13% (active). The growth was -49.6% (active) in the test with MALME-3M melanoma; 76.4% with MDA-MB-231 breast; -15.7% (active) in the test with RXF 393 renal; 97.7% in the test on SF-268 CNS; 112% in the test on SF-295 CNS; 101% in the test on SF-539 CNS. Further, the growth with UACC-257 melanoma is 35.6%; in the test on M14 melanoma, 28.6%.
With `Cc1ccc([C@H]2c3[nH]c4ccccc4c3C[C@H]3C(=O)N(CCCCCCC(=O)NO)CC(=O)N23)s1`, the growth with NCI-H23 lung is 77.6%; in the test on NCI-H226 lung, 94%; with NCI-H322M lung it was 67.4%; in the test on HOP-62 NSCLC it was 68%; with NCI-H460 lung, 57.3%; with HOP-92 NSCLC, 51.2%. In addition, the growth in the test on NCI-H522 lung was 41.1%; with A549/ATCC NSCLC, 85.5%; in the test with 786-0 renal it was 89.3%; in the test on COLO 205 colon it was 67.9%; in the test on DU-145 prostate it was 71.5%; in the test with K-562 leukemia it was 35.8%. In addition, the growth in the test on MALME-3M melanoma was 22.9%; in the test with MDA-MB-231 breast, 72.2%; with RXF 393 renal, 59.7%; in the test on SF-268 CNS, 88.5%; with SF-295 CNS it was 78.1%; in the test on SF-539 CNS it was 58%. In addition, the growth with UACC-257 melanoma was 53.5%; with M14 melanoma, 63.5%.
